Shown is part of a subset that was picked to be rich in hits.
TDP1 inh: inhibitors of human tyrosyl-DNA phosphodiesterase TDP1; Q9NUW8; recombinant TDP1, AlphaScreen DNA substrate cleavage; Potency, µM (series often up to 130 µM), inactives show at the highest dose activity change, negative = inhibition, most hits filed as inhibitors; actives 0.28% (n = 350,000); AID 485290; further: nearly all actives have a fitted effect of over 40% in size
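Steps: enzyme plus compound, 15 min RT; add biotin/phosphotyrosine-FITC oligonucleotide (15 nM final), react 5 min; add donor/acceptor beads (10 ug/ml final), 10 min; read AlphaScreen. Tdp1 at 1 nM final.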
RECQ1 inh-1: blocks DNA unwinding by human RECQ1 | Potency, µM (highest dose often 57.3 µM), for inactives: top-dose activity, negative = inhibition, usual class: inhibitors | P46063 | RECQ1 DNA unwinding, red fluorescence kinetic read | actives 0.54% (n = 240,000);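 further: plate controls were vehicle for no effect and no enzyme for full effect; nearly all actives have a fitted effect of over 30% in size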
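RECQ1T1 50 nM; forked duplex (20 bp + 30-nt ss tails) 200 nM, ATP 2 mM final; pH 8.0, 2 mM MgCl2, 2.5 ug/ml poly(dI-dC); 15 min compound preincubation; discontinuous kinetic read over 2 h at RT.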
APEX1 inh: inhibitors of human APE1 endonuclease | recombinant APE1, TAMRA/BHQ-2 abasic DNA cleavage fluorescence | Potency, µM (doses to about 65.8 µM), for the others: at the highest dose activity change, negative = inhibition, most hits filed as inhibitors | actives 0.35% (n = 350,000) | AID 2517;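 further: plate controls were vehicle for no effect and reference inhibitor for full effect; nearly all actives have a fitted effect of over 55% in size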
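0.75 nM APE1 + cpd, 15 min RT; start w/ 50 nM TAMRA/BHQ-2 THF-abasic dsDNA; kinetic fluor 525/598 nm ×3 reads @60 s; Δ(read3−read1); normalized to DMSO and NSC13755 control wells.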
BLM helicase inh: Bloom syndrome helicase (human) inhibition; actives 0.2% (n = 350,000); recombinant BLM DNA unwinding, fluorescence dequenching; AID 2528; Potency, µM (titrated, usually from 56.1 µM), inactives show at the highest dose activity change, negative = inhibition, actives largely listed as inhibitors;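 further: plate controls were vehicle for no effect and no enzyme for full effect; nearly all actives have a fitted effect of over 35% in size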
Target sequence (P54132 whole entry, looked up): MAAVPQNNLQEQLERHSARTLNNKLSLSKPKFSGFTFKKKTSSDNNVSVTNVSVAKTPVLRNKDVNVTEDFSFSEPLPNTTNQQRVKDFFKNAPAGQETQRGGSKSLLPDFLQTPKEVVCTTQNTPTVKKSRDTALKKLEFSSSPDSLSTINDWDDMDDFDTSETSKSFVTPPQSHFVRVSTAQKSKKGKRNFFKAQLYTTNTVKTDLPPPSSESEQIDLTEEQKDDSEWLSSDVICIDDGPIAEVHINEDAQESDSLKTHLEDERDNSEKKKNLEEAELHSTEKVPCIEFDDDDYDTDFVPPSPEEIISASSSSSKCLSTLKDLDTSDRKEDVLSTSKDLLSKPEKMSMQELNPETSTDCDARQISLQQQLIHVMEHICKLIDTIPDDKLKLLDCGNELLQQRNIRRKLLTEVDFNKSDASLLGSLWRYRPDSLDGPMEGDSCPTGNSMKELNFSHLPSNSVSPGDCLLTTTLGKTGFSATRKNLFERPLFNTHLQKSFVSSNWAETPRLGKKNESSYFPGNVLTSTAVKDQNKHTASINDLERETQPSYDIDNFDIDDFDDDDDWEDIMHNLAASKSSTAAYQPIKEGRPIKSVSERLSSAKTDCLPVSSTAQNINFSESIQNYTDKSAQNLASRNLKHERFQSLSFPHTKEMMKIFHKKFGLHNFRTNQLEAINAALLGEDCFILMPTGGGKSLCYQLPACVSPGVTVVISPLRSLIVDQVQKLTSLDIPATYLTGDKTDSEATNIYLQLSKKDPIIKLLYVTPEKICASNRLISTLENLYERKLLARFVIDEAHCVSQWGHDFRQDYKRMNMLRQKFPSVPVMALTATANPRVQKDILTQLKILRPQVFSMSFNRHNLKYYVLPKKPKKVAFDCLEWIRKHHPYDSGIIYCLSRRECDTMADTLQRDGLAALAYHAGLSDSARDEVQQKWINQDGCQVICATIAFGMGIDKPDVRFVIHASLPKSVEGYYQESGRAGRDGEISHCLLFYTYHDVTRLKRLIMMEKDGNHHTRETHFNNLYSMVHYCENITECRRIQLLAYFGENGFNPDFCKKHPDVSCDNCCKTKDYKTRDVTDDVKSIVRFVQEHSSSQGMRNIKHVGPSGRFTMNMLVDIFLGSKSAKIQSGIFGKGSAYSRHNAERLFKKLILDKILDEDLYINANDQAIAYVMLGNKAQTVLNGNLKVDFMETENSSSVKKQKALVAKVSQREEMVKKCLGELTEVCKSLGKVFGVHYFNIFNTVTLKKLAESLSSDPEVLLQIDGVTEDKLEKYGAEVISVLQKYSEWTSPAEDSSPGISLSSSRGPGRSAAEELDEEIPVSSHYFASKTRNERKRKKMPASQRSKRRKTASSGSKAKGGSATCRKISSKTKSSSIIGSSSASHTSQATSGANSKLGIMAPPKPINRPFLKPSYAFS
JMJD2E inh: JMJD2E (human) inhibition; JMJD2E catalytic domain, FDH-coupled NADH fluorescence (FDH is formaldehyde dehydrogenase); Potency, µM (top dose mostly 57.1 µM), without a hit: at the top dose activity change, negative = inhibition, usual class: inhibitors; actives 1.6% (n = 230,000); active means well fitted inhibition curve with a large enough effect, not every such curve was filed as active; inconclusive means small, poorly fitted or top-dose-only effect, or another doubt; inactive means no such curve, though single readings can be large or run the other way;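 further: 0% = wells with enzyme and -100% = buffer wells without enzyme; nearly all actives have a fitted effect of over 50% in size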
L3MBTL1 block: blocks human L3MBTL1; Q9Y468; AlphaScreen L3MBTL1–H3K9me1 peptide binding; Potency, µM (series often up to 57.1 µM), without a hit: at the top dose activity, negative = inhibition, most hits filed as inhibitors; actives 0.66% (n = 230,000); further: nearly all actives have a fitted effect of over 60% in size
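AlphaScreen proximity signal between nickel-chelate acceptor and streptavidin donor beads (final 10 ug/mL) reports binding of 50 nM L3MBTL1 to 75 nM biotin-H3 K9me1 peptide; complex incubated with compounds 30 min at room temperature; cefsulodin titration as control.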
RECQ1 conf: confirmation of human RECQ1 helicase inhibitors; Potency, µM (top dose mostly 229 µM), for inactives: at the top dose activity change, negative = inhibition, hits mostly inhibitors; shares compounds with RECQ1 inh-1; RECQ1 helicase DNA unwinding, fluorescence; actives 28% (n = 610); further: nearly all actives have a fitted effect of over 45% in size
ADP FP counter: displaces ADP in a fluorescence polarization counter-screen for RECQ1 hits. shares compounds with RECQ1 inh-1. ADP fluorescence polarization displacement counterscreen. Potency, µM (titrated, usually from 228 µM), without a hit: at the top dose activity change, negative = inhibition, hits mostly inhibitors. actives 27% (n = 530). AID 2711; further: nearly all actives have a fitted effect of over 45% in size
RECQ1 inh-2: confirmation of human RECQ1 helicase inhibitors. shares compounds with RECQ1 inh-1. Potency, µM (doses to about 119 µM), inactives show at the highest dose activity, negative = inhibition, actives largely listed as inhibitors. recombinant RECQ1 DNA unwinding, red fluorescence. actives 15% (n = 1,100); further: nearly all actives have a fitted effect of over 50% in size
Starred values were filed as active, the others as inactive; i = inactive; ? = inconclusive; nt = no result shown; ! = not active in a repeat; [ ] = remark or other dose. Unless noted, the call rests on the fitted dose curve; in most records, active means well fitted curve in the direction sought with a large enough effect; inconclusive means small, poorly fitted or top-dose-only effect, or another doubt; inactive means no such curve, though single readings can be large; an effect the other way counts as inactive or inconclusive. Unless noted, on the % scale 0 is the no-effect control and ±100 the full control effect; potency means the concentration at half of the fitted maximal effect.

SMILES	TDP1 inh	RECQ1 inh-1	APEX1 inh	BLM helicase inh	JMJD2E inh	L3MBTL1 block	RECQ1 conf	ADP FP counter	RECQ1 inh-2
CNC(=O)c1ccc(CSc2nc3cccnc3n2Cc2cccc(F)c2)cc1	5%	nt	nt	1%	nt	nt	nt	nt	nt
O=C(O)[C@H](Cc1c[nH]c2ccccc12)N1C(=O)C2=CCCC=C2C1=O	8%	-7%	26%	2%	nt	nt	nt	nt	nt
CN(C(=O)CSc1nc2ccc(NC(=O)CCc3ccccc3)cc2s1)c1ccccc1	6%	nt	nt	-8%	nt	nt	nt	nt	nt
COc1cc(/C=C2\SC(=S)N(NC(=O)c3ccccc3OC)C2=O)ccc1O	nt	nt	-16%	?	nt	nt	nt	nt	nt
Cc1ccc(S(=O)(=O)N2CCc3ccccc3C2CN2C(=O)c3ccccc3C2=O)cc1 (stereo not given)	0%	32µM*	10%	-9%	-5%	-5%	nt	nt	-13%
COc1ccc2nc(-c3ccco3)c(-c3ccco3)nc2c1	nt	?	8.9µM*	13µM*	?	nt	nt	nt	2%
Cc1cc2nc3c(=O)[nH]c(=O)nc-3n(CC(O)C(O)C(O)CO)c2cc1C (stereo not given)	8%	35µM*!	?	-5%	?	nt	112µM*	45µM*	nt
O=C(O)c1c2c(nc3ccc(S(=O)(=O)N4CCC(C(=O)N5CCCCC5)CC4)cc13)CCCC2	7%	?	-10%	-6%	?	nt	nt	nt	8%
Oc1ccc(CNc2ccccn2)c2cccnc12	3%	nt	nt	nt	nt	nt	nt	nt	nt
Cc1ccc(NC(=O)C2CCN(S(=O)(=O)c3c(C)noc3/C=C/c3ccco3)CC2)nc1	4%	35µM*	-5%	-5%	?	1%	nt	nt	-11%
Cc1cc(C)cc(SCc2noc(C(=O)NCC3CCCO3)c2C(=O)O)c1 (stereo not given)	2%	-8%	-11%	-2%	-4%	6%	10%	?	nt
C[C@]12CC[C@@H]3c4ccc(O)cc4CC[C@H]3[C@@H]1CCC2OC(=O)CCC1CCCC1 (stereo not given in full)	4%	nt	nt	-4%	nt	nt	nt	nt	nt
CN1CCN(S(=O)(=O)c2ccc(NC(=S)NC(=O)C3CCCCC3)cc2)CC1	3%	?	-3%	-2%	-5%	-18%	nt	nt	-17%
COc1ccccc1C1NC(c2ccccc2OC)C(C)C(=O)C1C (stereo not given)	4%	-10%	0%	-5%	6%	nt	nt	nt	nt
O=C(NCCO)Nc1ccc2nsnc2c1	4%	i	8%	-8%	?	?	nt	nt	nt
CC(C)c1ccc(Nc2nc(Nc3ccc(Cl)cc3)nc(N3CCOCC3)n2)cc1	0%	nt	nt	nt	nt	nt	-14%[69.1 µM]	nt	nt
CCOC(=O)N/N=C1/C[C@@H](O)[C@@H](O)[C@@H]2[C@@H]3C(=O)N(Cc4ccccc4)C(=O)[C@H]3CC[C@H]12	4%[21 µM]	13%[11.5 µM]	-11%[12.4 µM]	0%[12.4 µM]	nt	nt	nt	nt	nt
CNc1ccccc(C(=O)/C=C/c2ccccc2OC)c1=O	3%	25µM*	-4%	-15%	?	-5%	nt	nt	?
Cc1nnc(NC(=O)CSC2=NN3CCCC(=O)N=C3S2)s1	-7%	-1%	-21%	-11%	-1%	-3%	nt	nt	nt
S=C(NCc1ccco1)Nc1ccc(Oc2ccc(Cl)cc2)cc1	0%	?	18%	-14%	-25%	-8%	nt	nt	-28%
O=C1/C(=C/c2ccc(O)c(O)c2)Oc2ccccc21	21%	?	?	-28%	nt	nt	nt	nt	45µM*
C=C(NC(=O)C(=C)NC(=O)c1csc(C2=N[C@@H]3c4csc(n4)[C@H]4NC(=O)c5csc(n5)[C@H]([C@](C)(O)[C@@H](C)O)NC(=O)[C@H]5CSC(=N5)C(=CC)NC(=O)C([C@@H](C)O)NC(=O)c5csc(n5)[C@]3(CC2)NC(=O)[C@H](C)NC(=O)C(=C)NC(=O)[C@H](C)NC(=O)C([C@@H](C)CC)NC2C=Cc3c([C@H](C)O)cc(nc3C2O)C(=O)O[C@@H]4C)n1)C(N)=O (stereo not given in full)	nt	nt	5%[21 µM]	nt	nt	nt	nt	nt	nt
CC1CC1C(=O)Nc1nc(-c2cccs2)c(-c2cccs2)s1 (stereo not given)	0%	32µM*	-10%	?	?	-10%	nt	nt	?
COc1cccc(/C=N/Nc2cc(-n3nc(C)cc3-c3ccccc3)ncn2)c1O	-2%	3%	7%	-17%	1%	-4%	nt	nt	nt
COc1ccc2nc(-c3cccc(F)c3)sc2c1	nt	nt	-1%	nt	nt	nt	nt	nt	nt
SMILES	TDP1 inh	RECQ1 inh-1	APEX1 inh	BLM helicase inh	JMJD2E inh	L3MBTL1 block	RECQ1 conf	ADP FP counter	RECQ1 inh-2
O=C(C1=NN[C@@H]2C(=O)N(c3cccc(C(F)(F)F)c3)C(=O)[C@H]12)C(c1ccccc1)c1ccccc1	4%	28µM*	-7%	-12%	9%	-8%	nt	nt	-20%
OCc1cccc(-c2noc(-c3ccccc3F)n2)c1	nt	nt	57%	nt	nt	nt	nt	nt	nt
O=C(O)c1cccc(NC(=S)N/N=C/c2cccc(O)c2)c1	3%	0%	1%	2%	-5%	16%	nt	nt	nt
CC(=O)Nc1cccc(S(=O)(=O)Nc2ccc(C)c(C)c2)c1	1%	nt	nt	nt	nt	nt	nt	nt	nt
C=CCn1c(SCC(=O)O)nnc1-c1cccs1	-5%	-3%	-1%	2%	?	nt	-4%	5%	nt
Cc1c(NC(=O)COC(=O)c2cc(-c3cccc4ccccc34)nc3ccccc23)c(=O)n(-c2ccccc2)n1C	3%	?	-4%	-2%	i	-12%	nt	nt	?
Cc1ccc(N2CC(C(=O)NCc3ccc(C)n3C)CC2=O)cc1 (stereo not given)	5%	?	-7%	-9%	?	nt	nt	nt	-9%
O=C1S/C(=C\C=C\c2ccco2)C(=O)N1c1ccccc1	3%	?	28µM*	-18%	?	?	nt	nt	-29%
Cc1ccc(Cl)cc1NC(=O)Cn1nnc2sc3c(c2c1=O)CCC(C(C)(C)C)C3 (stereo not given)	2%	nt	nt	-7%	nt	nt	nt	nt	nt
CCCCC1=CC2=CC(=O)C(C)(OC(=O)CC)C(=O)C2=CN1c1ccncc1 (stereo not given)	7%[21 µM]	-2%[11.5 µM]	0%[12.4 µM]	-1%[12.4 µM]	10%[11.4 µM]	nt	nt	nt	nt
O=C1c2ccccc2C(=O)c2c(O)ccc(O)c21	14%	i	9%	-11%	-15%	nt	nt	nt	nt

Bioassay records deposited in PubChem BioAssay by National Center for Advancing Translational Sciences (NCATS).
